# An excerpt weighted towards active compounds, which were near 19% of everything screened.
# DT40 TDP1 CPT – growth inhibition of DT40 Tdp1-/-;hTDP1 cells with camptothecin (screen for TDP1 inhibitors); chicken DT40 Tdp1-/-;hTDP1 cells + 20 nM CPT, ATP luminescence, 48 h; Potency, µM (top dose mostly 46.2 µM), for the others: at the top dose activity change, negative = growth inhibition, hits mostly inhibitors; actives 12% (n = 420,000); AID 686979; note: potency is the fitted concentration of half-maximal effect; nearly all actives have a fitted effect of over 55% in size
#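 Cell growth measured by CellTiter-Glo luminescence after a minimum 48 h, 37 C compound exposure with 20 nM CPT in Tdp1-knockout DT40 cells stably expressing hTDP1, seeded 400/well; qHTS titration format.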
# HT1080-NT tox – kills 2HG-producing HT-1080-NT fibrosarcoma cells; HT-1080-NT fibrosarcoma viability, CellTiter-Glo ATP luminescence, 48 h; Potency, µM (highest dose often 46.1 µM), inactives show top-dose activity, negative = less viability, usual class: cytotoxic; actives 1.6% (n = 360,000); AID 686970;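 note: NT is the 2HG producing partner of a matched IDH1 knockdown line; potency is the fitted concentration of half-maximal effect; 0% = DMSO-treated cells and -100% = media-only wells without cells; nearly all actives have a fitted effect of over 55% in size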
#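 HT-1080-NT; 750 cells/well; 5% FBS RPMI; 48 h compound, 37 degrees C; CellTiter-Glo luminescence; curve fitting and curve-class assignment.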
# TDP1 cell noCPT – qHTS for Inhibitors of human tyrosyl-DNA phosphodiesterase 1 (TDP1): qHTS in cells in absence of CPT; DT40 Tdp1-/- hTDP1 cells, no CPT, ATP luminescence, 48 h; Potency, µM (top dose mostly 46.2 µM), inactives show at the top dose activity change, negative = growth inhibition, usual class: inhibitors; actives 15% (n = 420,000); AID 686978, 2013; note: potency is the fitted concentration of half-maximal effect; nearly all actives have a fitted effect of over 55% in size
#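 Luminescent ATP content (CellTiter-Glo) served as the growth readout. Knockout chicken DT40 cells expressing human TDP1 were exposed to compounds without camptothecin for a minimum 48 hr at 37 °C.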
# HT1080 IDH1KD tx – toxicity to HT-1080 IDH1 knockdown cells (counter line) | actives 2% (n = 360,000) | Potency, µM (titrated, usually from 46.1 µM), for inactives: top-dose activity, negative = toxicity, usual class: cytotoxic | HT-1080 IDH1 knockdown viability, ATP luminescence, 48 h;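 note: potency is the fitted concentration of half-maximal effect; 0% = DMSO wells and -100% = cell-free medium wells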
#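 CellTiter-Glo luminescence after 48 h compound exposure at 37 degrees C of IDH1-knockdown HT-1080 cells in 5% FBS RPMI. %Activity scaled between DMSO wells and cell-free media wells, with curves fitted and assigned curve classes.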
# IL1B secr inh – inflammasome signaling inhibition, IL-1 beta readout | THP-1 LPS/ATP IL-1B secretion, AlphaLISA, 16 h; hits give low values | activity change, % at 57.5 µM | actives 4.7% (n = 360,000) | AID 743279; in the data active = activity change below about -50%; inconclusive = mostly about -30% to -49%
#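 Secreted IL-1B measured by AlphaLISA bead assay after 16 h compound exposure of THP-1 cells; compounds (final up to 57.5 uM) added 1 h before LPS (250 ng/mL) and ATP (1.25 mM) stimulation; lower signal means less secretion.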
# uPA generation – blocks generation of uPA at the cell surface | cell surface uPA generation assay, qHTS | Potency, µM (titrated, usually from 38.3 µM), for the others: at the top dose activity change, negative = inhibition, most hits filed as inhibitors | actives 0.31% (n = 330,000) | AID 540303; active = well fitted inhibition curve with a large enough effect; inconclusive = small, poorly fitted or top-dose-only effect; inactive = no such curve, though single readings can be large or run the other way; tested in mouse RAW 264.7 cells; note: potency is the fitted concentration of half-maximal effect; nearly all actives have a fitted effect of over 55% in size
# An asterisk follows results filed as active; ? = inconclusive; . = no result given; [ ] = another dose, or the depositor's remark. Unless noted, calls come from the whole dose curve; as a rule, active = well fitted curve in the direction sought with a large enough effect; inconclusive = small, poorly fitted or top-dose-only effect, or another doubt; inactive = no such curve, though single readings can be large; an effect the other way counts as inactive or inconclusive. Unless noted, % is set by controls: 0 for no effect and ±100 for the full control effect.
SMILES,DT40 TDP1 CPT,HT1080-NT tox,TDP1 cell noCPT,HT1080 IDH1KD tx,IL1B secr inh,uPA generation
CN1CCN(c2nnc(-c3ccc(Cl)cc3)c3ccccc23)CC1,?,-21%,?,-7%,-16,2%
O=c1[nH]c2cc3ccccc3cc2nc1-c1nnnn1Cc1ccccc1,?,4%,23µM*,-3%,43,.
Nc1cc(C(=O)O)ccc1N1CCCCC1,0%,18%,-4%,15%,18,2%
S=C1SCN(Cc2ccccc2)CN1Cc1ccccc1,8.4µM*,9%,?,8%,-22,-1%
Cc1ccc(-c2nc3ccccc3n3nnnc23)cc1,13µM*,3%,7.3µM*,2%,2,7%
COc1cccc(/C=C/C(=O)c2ccc[nH]2)c1,?,-6%,?,-4%,-93*,-9%
O=C(NCc1cccc(Br)c1)C1CC2Cn3c(nc4ccccc43)C2N1Cc1ccccc1 (configuration not stated),18µM*,15%,18µM*,-2%,-5,3%
COC(=O)c1c(-c2c(Cl)cccc2Cl)noc1NC(=O)NN1CCOCC1,-8%,-6%,-19%,0%,14,1%
Cc1ccc(NC(=O)Cn2c(=O)n(Cc3ccc4c(c3)OCO4)c(=O)c3ccccc32)c(C)c1,-19%,.,-28%,.,.,.
O=C(CNC(=S)N(CCCN1CCOCC1)Cc1cccs1)NCc1ccccc1,-4%,-3%,-30%,0%,-21,-11%
O=S(=O)(c1ccc(Cl)cc1)N1CCC(c2nc3ccccc3[nH]2)CC1,?,-14%,12µM*,?,3,-9%
O=[N+]([O-])c1ccc(OCCOCCOc2ccc([N+](=O)[O-])cc2)cc1,3%,1%,-1%,-5%,-16,9%
CN1CCC(=O)N([C@H](COc2ccccc2)Cc2ccccc2)CC1,19%,0%,-4%,-5%,21,1%
COc1ccc(OC)c(NC(=O)CSc2nccn2-c2cc(C)cc(C)c2)c1,15µM*,.,16µM*,.,.,.
CCc1ccc(N2C(=O)CN(Cc3cc(OC)c(OC)c(OC)c3)C2=S)cc1,16µM*,-13%,23µM*,-9%,-1,-7%
COc1cccc(C2CC(c3ccccc3)Nc3ncnn32)c1 (configuration not stated),-6%,-13%,-27%,-4%,-5,.
O=C(CCc1ccccc1)N/N=C\c1cc2c(cc1Br)OCO2,?,3%,?,4%,3,0%
COc1ccccc1NC(=O)CCS(=O)(=O)c1ccc2nc(C)sc2c1,-20%,.,-27%,.,.,.
Cc1ccc(-n2c(=O)c3c4c(sc3n(CC(=O)c3ccc(Cl)cc3)c2=O)CCC4)cc1C,-6%,.,-13%,.,.,.
Cc1ccc(CN2CCC(CNC(=O)c3cc4ccc5cccnc5c4[nH]3)CC2)cc1,16µM*,.,16µM*,.,.,.
Cc1cccc(-n2c(SCC(=O)Nc3ccccc3Cl)nc3n[nH]c(C)c3c2=N)c1,15µM*,.,21µM*,.,.,.
CC1(C(=O)Nc2cccc(Oc3ccccc3)c2)CCN1Cc1cccc2c1OCO2 (configuration not stated),?,?,?,?,-11,.
Nc1nonc1-n1nnc(C(=O)N/N=C/C=C/c2ccccc2)c1CSC1=NCCS1,?,?,?,?,-90*,-11%
CCc1ccc2oc(C(=O)Nc3cccc(Cl)c3C)cc(=O)c2c1,?,.,-24%,.,.,.
CCOCCn1c(CN2CCN(c3ccc(F)cc3)CC2)nc2c1c(=O)n(C)c(=O)n2C,13µM*,-3%,18µM*,-14%,35,-8%
SMILES,DT40 TDP1 CPT,HT1080-NT tox,TDP1 cell noCPT,HT1080 IDH1KD tx,IL1B secr inh,uPA generation
N#Cc1cccc(NC(=O)Nc2cccs2)c1,?,-1%,16µM*,1%,-9,2%
COc1ccc(Cl)cc1C(=O)Nc1ccccc1N1CCN(C(=O)C(C)C)CC1,29µM*,-19%,18µM*,-20%,?,1%
C[C@H]1COC(=O)[C@H](Cc2ccc(F)cc2)C/C=C\C[C@@H](CC(=O)N(CCO)Cc2ccccc2)C(=O)N1,15µM*,2%,21µM*,0%,-6,7%
Cn1cnc([N+](=O)[O-])c1S(=O)(=O)Oc1ccccc1,0.65µM*,?,1µM*,23µM*,-94*,-18%
Cc1ccc2sc(N(CCCN(C)C)C(=O)c3ccc(Br)s3)nc2c1C,?,21µM*,?,13µM*,-101*,3%
Cn1cc(/C=C/c2cc[n+](C)cc2)c2cc(F)ccc21,0.52µM*,?,0.58µM*,?,-4,-3%
Cn1nnnc1Sc1ncnc2scc(-c3ccccc3Cl)c12,.,.,.,.,.,10µM*
Cc1ccc(-n2c(N)c(C(N)=O)sc2=S)c(C)c1,?,1%,26µM*,0%,0,-3%
CSCCC(NS(=O)(=O)/C=C/c1ccccc1)C(=O)NCCc1ccc(S(N)(=O)=O)cc1 (configuration not stated),10%,-12%,-20%,-9%,3,-1%
CC1CCN(CCCCOc2ccc(C(C)(C)C)cc2)CC1,23µM*,-24%,?,-25%,?,-11%
O=C(NCc1ccccc1)C(C1CC1)n1c(=O)c(-c2cc3ccccc3[nH]2)nc2ccccc21 (configuration not stated),?,23µM*,?,?,-17,.
O=C(C1CCCN1S(=O)(=O)c1ccc(Cl)cc1)N1CCN(c2ccccc2)CC1 (configuration not stated),-6%,-3%,?,0%,-2,2%
CCN1CCN(c2ncc3c(n2)CC(c2ccc(OC)c(OC)c2)CC3=O)CC1 (configuration not stated),23µM*,11µM*,15µM*,13µM*,12,.
Cc1cccc(-n2c(SCC(=O)N3CCCC3)nc3n[nH]c(C)c3c2=N)c1,?,-17%[9.24 µM],?,-21%,-28,.
O=C(Nc1cccc(C(F)(F)F)c1)Nc1nnc(N2CCCCCC2)s1,?,.,5.8µM*,.,.,.
CC(=O)c1cccc(NC(=O)COC(=O)COc2ccccc2C)c1,10%,6%,-14%,4%,-8,-9%
